Source: PubChem BioAssay AID1159580 (chemical genetic matrix, 2015)
The campaign covered roughly 5,500 compounds. About 2,000 (36%) were called active. Another 18% or so got no clear call; they are omitted. No stated cut-off is given here; in the data, active means normalized growth mostly below about 0.91 (no sharp cut-off); inconclusive means no clear call, values can overlap the other calls; inactive means mostly above about 0.92. This is one part of the list.

Experiment: chemical genetic growth profiling, strain panel (AID 1159580);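 further: tested at 20 µM; growth read once vehicle control cultures reached saturation at 30 °C; 1 = growth at the plate median or of vehicle wells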
Settings: growth OD
[1] = S. cerevisiae deletion strains, locus YGR078C, strain PAC10, stronger effect = lower value
[2] = S. cerevisiae deletion strains, locus YGR229C, strain SMI1, stronger effect = lower value
[3] = S. cerevisiae deletion strains, locus YNL153C, strain GIM3, stronger effect = lower value
[4] = S. cerevisiae deletion strains, locus YNL322C, strain KRE1, stronger effect = lower value
[5] = S. cerevisiae deletion strains, locus YPL055C, strain LGE1, stronger effect = lower value
[6] = S. cerevisiae deletion strains, locus YPL241C, strain CIN2, stronger effect = lower value
[7] = S. cerevisiae deletion strains, locus YAL013W, strain DEP1, stronger effect = lower value
[8] = S. cerevisiae deletion strains, locus YBR229C, strain ROT2, stronger effect = lower value
[9] = S. cerevisiae deletion strains, locus YDL101C, strain DUN1, stronger effect = lower value
[10] = S. cerevisiae deletion strains, locus YDR150W, strain NUM1, stronger effect = lower value
[11] = S. cerevisiae deletion strains, locus YEL061C, strain CIN8, stronger effect = lower value
[12] = S. cerevisiae deletion strains, locus YHR030C, strain SLT2, stronger effect = lower value
[13] = S. cerevisiae deletion strains, locus YJR043C, strain POL32, stronger effect = lower value
[14] = S. cerevisiae deletion strains, locus YJR075W, strain HOC1, stronger effect = lower value
[15] = S. cerevisiae deletion strains, locus YKL190W, strain CNB1, stronger effect = lower value
[16] = S. cerevisiae deletion strains, locus YLR039C, strain RIC1, stronger effect = lower value
[17] = S. cerevisiae deletion strains, locus YLR262C, strain YPT6, stronger effect = lower value
[18] = S. cerevisiae deletion strains, locus YMR263W, strain SAP30, stronger effect = lower value
[19] = S. cerevisiae deletion strains, locus YMR307W, strain GAS1, stronger effect = lower value
[20] = S. cerevisiae deletion strains, locus YNL128W, strain TEP1, stronger effect = lower value
[21] = S. cerevisiae strains, strain wild type, stronger effect = lower value
[22] = S. cerevisiae deletion strains, locus YHR087W, strain rtc3, stronger effect = lower value
[23] = S. cerevisiae deletion strains, locus YJL187C, strain SWE1, stronger effect = lower value
[24] = S. cerevisiae deletion strains, locus YLR058C, strain SHM2 (second series), stronger effect = lower value
[25] = S. cerevisiae deletion strains, locus YLR085C, strain ARP6, stronger effect = lower value
[26] = S. cerevisiae deletion strains, locus YML094W, strain GIM5, stronger effect = lower value
[27] = S. cerevisiae deletion strains, locus YMR219W, strain ESC1, stronger effect = lower value
[28] = S. cerevisiae deletion strains, locus YNL298W, strain CLA4 (second series), stronger effect = lower value
[29] = S. cerevisiae deletion strains, locus YNR030W, strain Alg12, stronger effect = lower value
[30] = S. cerevisiae deletion strains, locus YPR135W, strain CTF4, stronger effect = lower value

Measured: normalized growth

COC(=O)c1c(C)[nH]c(C)c1C(=O)c1ccccc1Cc1ccccc1
inactive: S. cerevisiae deletion strains, locus YAL040C, strain CLN3, stronger effect = lower value 0.995 | S. cerevisiae deletion strains, locus YCL061C, strain MRC1 (second series), stronger effect = lower value 1 | S. cerevisiae deletion strains, locus YDR363W, strain ESC2, stronger effect = lower value 1.02 | S. cerevisiae deletion strains, locus YER002W, strain NOP16, stronger effect = lower value 0.984 | [1] 0.989 | [2] 1.06 | [3] 0.987 | S. cerevisiae deletion strains, locus YNL175C, strain NOP13, stronger effect = lower value 0.986 | S. cerevisiae deletion strains, locus YNL197C, strain WHI3, stronger effect = lower value 0.983 | S. cerevisiae deletion strains, locus YNL224C, strain SQS1, stronger effect = lower value 0.983 | [4] 1.01 | S. cerevisiae deletion strains, locus YOR083W, strain WHI5 (second series), stronger effect = lower value 0.964 | [5] 1.01 | [6] 1

COC(=O)c1c(Cl)c(Cl)c(C(=O)OC)c(Cl)c1Cl
inactive: [7] 0.991 | S. cerevisiae deletion strains, locus YBR021W, strain FUR4, stronger effect = lower value 0.972 | [8] 1 | S. cerevisiae deletion strains, locus YCL029C, strain bik1, stronger effect = lower value 1.01 | S. cerevisiae deletion strains, locus YDL035C, strain GPR1, stronger effect = lower value 1.01 | S. cerevisiae deletion strains, locus YDL074C, strain BRE1, stronger effect = lower value 0.927 | [9] 0.978 | S. cerevisiae deletion strains, locus YDL134C, strain PPH21, stronger effect = lower value 0.998 | S. cerevisiae deletion strains, locus YDL185W, strain tfp1, stronger effect = lower value 1.01 | S. cerevisiae deletion strains, locus YDL192W, strain arf1, stronger effect = lower value 1 | S. cerevisiae deletion strains, locus YDR101C, strain arx1, stronger effect = lower value 0.995 | [10] 1 | S. cerevisiae deletion strains, locus YDR162C, strain NBP2, stronger effect = lower value 0.997 | S. cerevisiae deletion strains, locus YDR318W, strain mcm21, stronger effect = lower value 1 | S. cerevisiae deletion strains, locus YDR388W, stronger effect = lower value 1 | S. cerevisiae deletion strains, locus YDR502C, strain sam2, stronger effect = lower value 0.999 | [11] 0.999 | S. cerevisiae deletion strains, locus YER110C, stronger effect = lower value 1 | S. cerevisiae deletion strains, locus YER155C, strain BEM2, stronger effect = lower value 0.984 | S. cerevisiae deletion strains, locus YER167W, strain BCK2, stronger effect = lower value 0.998 | S. cerevisiae deletion strains, locus YGL078C, strain dbp3, stronger effect = lower value 1.01 | S. cerevisiae deletion strains, locus YGL086W, strain mad1, stronger effect = lower value 0.998 | S. cerevisiae deletion strains, locus YGL248W, strain PDE1, stronger effect = lower value 1.01 | [1] 0.987 | S. cerevisiae deletion strains, locus YGR135W, strain pre9, stronger effect = lower value 0.994 | [2] 0.988 | S. cerevisiae deletion strains, locus YGR252W, strain gcn5, stronger effect = lower value 0.944 | [12] 0.971 | S. cerevisiae deletion strains, locus YHR079C, strain IRE1 (second series), stronger effect = lower value 1 | S. cerevisiae deletion strains, locus YHR094C, strain hxt1, stronger effect = lower value 1 | S. cerevisiae deletion strains, locus YHR129C, strain ARP1, stronger effect = lower value 0.996 | S. cerevisiae deletion strains, locus YHR200W, strain rpn10, stronger effect = lower value 1 | S. cerevisiae deletion strains, locus YIL066C, strain RNR3, stronger effect = lower value 0.984 | S. cerevisiae deletion strains, locus YIL073C, strain SPO22, stronger effect = lower value 1.03 | S. cerevisiae deletion strains, locus YIL125W, strain kgd1, stronger effect = lower value 0.994 | S. cerevisiae deletion strains, locus YIR030C, strain dcg1, stronger effect = lower value 1.01 | S. cerevisiae deletion strains, locus YJL095W, strain BCK1, stronger effect = lower value 0.962 | S. cerevisiae deletion strains, locus YJL134W, strain LCB3, stronger effect = lower value 1 | S. cerevisiae deletion strains, locus YJL168C, strain set2, stronger effect = lower value 1 | S. cerevisiae deletion strains, locus YJL187C, strain SWE1 (second series), stronger effect = lower value 1.01 | [13] 0.969 | [14] 0.978 | S. cerevisiae deletion strains, locus YKL009W, strain mrt4, stronger effect = lower value 0.987 | S. cerevisiae deletion strains, locus YKL068W, stronger effect = lower value 0.996 | S. cerevisiae deletion strains, locus YKL085W, strain MDH1 (second series), stronger effect = lower value 0.995 | S. cerevisiae deletion strains, locus YKL085W, strain MDH1, stronger effect = lower value 0.995 | [15] 0.998 | S. cerevisiae deletion strains, locus YKR001C, strain vps1, stronger effect = lower value 1.03 | [16] 1.24 | S. cerevisiae deletion strains, locus YLR058C, strain SHM2, stronger effect = lower value 1 | S. cerevisiae deletion strains, locus YLR102C, strain apc9, stronger effect = lower value 1.01 | [17] 1.18 | S. cerevisiae deletion strains, locus YLR268W, strain sec22, stronger effect = lower value 0.992 | S. cerevisiae deletion strains, locus YLR330W, strain CHS5, stronger effect = lower value 1 | S. cerevisiae deletion strains, locus YLR342W, strain FKS1 (second series), stronger effect = lower value 1.01 | S. cerevisiae deletion strains, locus YLR371W, strain rom2, stronger effect = lower value 1.01 | S. cerevisiae deletion strains, locus YLR418C, strain cdc73, stronger effect = lower value 0.929 | S. cerevisiae deletion strains, locus YML016C, strain PPZ1, stronger effect = lower value 0.993 | S. cerevisiae deletion strains, locus YML032C, strain rad52, stronger effect = lower value 1.01 | S. cerevisiae deletion strains, locus YML124C, strain tub3, stronger effect = lower value 1.01 | S. cerevisiae deletion strains, locus YMR078C, strain ctf18, stronger effect = lower value 1.01 | S. cerevisiae deletion strains, locus YMR223W, strain ubp8, stronger effect = lower value 1 | [18] 0.987 | [19] 0.972 | S. cerevisiae deletion strains, locus YNL067W, strain RPL9B, stronger effect = lower value 0.985 | [20] 1 | [3] 1 | S. cerevisiae deletion strains, locus YNL233W, strain BNI4, stronger effect = lower value 1.01 | S. cerevisiae deletion strains, locus YNL250W, strain rad50, stronger effect = lower value 1.01 | S. cerevisiae deletion strains, locus YNL271C, strain bni1, stronger effect = lower value 1.01 | S. cerevisiae deletion strains, locus YNL298W, strain CLA4, stronger effect = lower value 0.997 | S. cerevisiae deletion strains, locus YNL307C, strain MCK1, stronger effect = lower value 0.998 | [4] 0.994 | S. cerevisiae deletion strains, locus YNR052C, strain pop2, stronger effect = lower value 1.02 | S. cerevisiae deletion strains, locus YOL006C, strain TOP1, stronger effect = lower value 0.914 | S. cerevisiae deletion strains, locus YOL012C, strain htz1 0.967 | S. cerevisiae deletion strains, locus YOL147C, strain pex11, stronger effect = lower value 1.01 | S. cerevisiae deletion strains, locus YOR061W, strain CKA2, stronger effect = lower value 0.999 | S. cerevisiae deletion strains, locus YOR069W, strain VPS5, stronger effect = lower value 1 | S. cerevisiae deletion strains, locus YOR136W, strain idh2, stronger effect = lower value 1 | S. cerevisiae deletion strains, locus YOR144C, strain elg1, stronger effect = lower value 1 | S. cerevisiae deletion strains, locus YOR184W, strain ser1, stronger effect = lower value 0.989 | S. cerevisiae deletion strains, locus YOR316C, strain cot1, stronger effect = lower value 1 | [5] 0.937 | [6] 0.99 | S. cerevisiae deletion strains, locus YPR119W, strain clb2, stronger effect = lower value 1 | S. cerevisiae deletion strains, locus YPR141C, strain kar3, stronger effect = lower value 1.01 | S. cerevisiae deletion strains, locus YPR163C, strain tif3, stronger effect = lower value 1 | S. cerevisiae deletion strains, locus YPR167C, strain met16, stronger effect = lower value 0.995 | S. cerevisiae deletion strains, strain wtn01, stronger effect = lower value 0.998 | [21] 0.991

COC(=O)c1c(C)[nH]c(C)c1C(C)=O
inactive: [7] 1.03 | [8] 1.01 | [9] 0.968 | [10] 1.01 | [11] 1.01 | [1] 1.03 | [12] 1.05 | [22] 1.03 | [23] 0.995 | [13] 0.976 | [14] 0.999 | [15] 1.01 | [16] 1.07 | [24] 1 | [25] 1.18 | [17] 1.02 | [26] 1.04 | [27] 1.01 | [18] 1 | [19] 1.03 | [3] 0.994 | [28] 1.01 | [4] 1.01 | [29] 1.04 | [5] 1.05 | [6] 1.08 | [21] 1.01
active: [30] 1.36 [resistant]

Cc1ccc(Oc2ccc(C)cc2)cc1
inactive: [7] 0.993 | [8] 0.999 | [9] 1.01 | [10] 0.999 | [11] 0.976 | [1] 1 | [22] 1.03 | [23] 0.993 | [13] 0.992 | [14] 1.01 | [15] 1 | [16] 0.897 | [24] 0.991 | [25] 0.864 | [17] 0.889 | [26] 1.06 | [27] 1 | [18] 0.969 | [20] 0.995 | [3] 0.999 | [28] 0.96 | [4] 0.993 | [29] 0.962 | [5] 1.02 | [6] 0.936 | [30] 0.912
active: [12] 0.663
